In all, about 220,000 compounds went through this assay and about 16,000 (7.3%) were called active. Entries that show only a call come without a potency. Not shown: some 25% with an inconclusive outcome. Calls come from the whole dose curve; as a rule, active = well fitted inhibition curve with a large enough effect (not every such curve was filed as active); inconclusive = small, poorly fitted or top-dose-only effect, or another doubt; inactive = no such curve, though single readings can be large or run the other way. This excerpt belongs to a sample that is enriched for actives.

Drawing on PubChem BioAssay AID1030 (National Center for Advancing Translational Sciences (NCATS), 2008), this text covers Potency and activity, negative = inhibition for 75 molecules.
Potency is the fitted concentration of half-maximal effect.

Aldehyde dehydrogenase 1A1 (Homo sapiens), sequence (P00352 whole entry, looked up): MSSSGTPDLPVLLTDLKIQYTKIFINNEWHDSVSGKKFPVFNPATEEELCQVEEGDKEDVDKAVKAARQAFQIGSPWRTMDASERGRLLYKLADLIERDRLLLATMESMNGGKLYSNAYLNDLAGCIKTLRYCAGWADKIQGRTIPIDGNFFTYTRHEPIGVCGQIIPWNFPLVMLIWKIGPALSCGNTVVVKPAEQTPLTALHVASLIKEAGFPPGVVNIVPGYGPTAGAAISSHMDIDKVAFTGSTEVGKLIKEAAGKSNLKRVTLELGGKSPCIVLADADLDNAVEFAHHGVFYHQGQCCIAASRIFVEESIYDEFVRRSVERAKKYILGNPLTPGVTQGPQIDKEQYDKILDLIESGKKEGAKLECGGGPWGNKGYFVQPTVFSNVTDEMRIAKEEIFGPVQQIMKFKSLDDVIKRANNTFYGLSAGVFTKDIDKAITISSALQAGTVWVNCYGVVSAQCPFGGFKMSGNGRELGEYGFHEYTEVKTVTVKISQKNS

The assay has as its target Aldehyde dehydrogenase 1A1 (Homo sapiens) (UniProt P00352). As to the kind of experiment: qHTS Assay for Inhibitors of Aldehyde Dehydrogenase 1 (ALDH1A1). The following applies: Purified ALDH1A1, NADH fluorescence, propionaldehyde substrate; series mostly up to 75.3 µM. (In general: qHTS replaces the single test concentration by a dilution series.)
As to `C=C(C)CNC(=S)Nc1ccc(S(=O)(=O)Nc2cnc3ccccc3n2)cc1`, the Potency entry is “inactive”.

With `Cc1ccc(C)c(NC(=S)NCC(c2cccnc2)N2CCOCC2)c1` (stereo not given), the Potency entry was “inactive”.

On to `CC(=O)c1cnc(SCC(=O)O)nc1C`, for which the Potency result is “inactive”.

Consider `Cc1cccc(N2CCC(NCc3c(C(=O)N4CCCCC4)nc4c(C)cccn34)CC2)c1`, for which the Potency result is “inactive”.

In the case of `CCN1C(=O)/C(=C2\SC(N3CCCCC3)=NC2=O)c2ccccc21`, the Potency is 10 µM (active).

Take `COc1ccc(C(=O)COC(=O)c2ccc3ccccc3n2)cc1`: the Potency was 17.8 µM (active).

As for `CCc1nnc(NC(=O)CCN(c2ccc(C)cc2)S(=O)(=O)c2ccccc2)s1`, the Potency result was “inactive”.

As for `CCOCCCn1c(NN)nc2ccccc2c1=O`, the Potency entry is “inactive”.

As for `N#Cc1ccc(OCc2nnc(-c3ccc([N+](=O)[O-])cc3)o2)cc1`, the Potency entry is “inactive”.

On to `CCOC(=O)CCC(=O)OCC(=O)NC(C)C1CC2CCC1C2` (stereo not given), for which the Potency is 15.8 µM (active).

As to `O=C(Cl)c1ccccc1[N+](=O)[O-]`, the Potency result was “inactive”.

Take `COC(=O)C/C=C/[C@@H](C)[C@H](NC(=O)OCC(Cl)(Cl)Cl)c1ccccc1`: the Potency entry is “inactive”.

For `COC(=O)c1sc(=S)n(-c2ccc(Cl)cc2)c1C`, the Potency entry is “inactive”.

Turning to `C=CCn1c2ccccc2c2nnc(SCc3[nH]c(=O)[nH]c3C(=O)CCCCC(=O)OCC)nc21`, the Potency was 10 µM (active).

Take `COC(=O)c1ccc(NC(=O)CSc2nnc(-c3ccncc3)n2C)cc1`: the Potency result was “inactive”.

Turning to `C=CCn1c(CC(=O)Nc2cccc(OC)c2)nnc1SCC(=O)NC1CCCCC1`, the Potency result was “inactive”.

For `CCC(C)[C@@H](N)C(=O)O` (stereo not given in full), the Potency entry is “inactive”.

Consider `CC1(OC(=O)CCc2ccccc2)C(=O)C=C2C=C(c3ccc(C#N)cc3)N(CCc3ccccn3)C=C2C1=O` (stereo not given), for which the activity, negative = inhibition was 10.1% [at 13.5 µM] (inactive).

As to `C=CCn1c(COc2ccccc2C)nnc1SCC(=O)O`, the Potency entry was “inactive”.

On to `O=C(Nc1cccc(NC(=O)N2CCN(c3ccccc3)CC2)c1)N1CCN(c2ccccc2)CC1`, for which the Potency result is “inactive”.

Take `COc1cccc(N(Cc2nnc3n2CCCCC3)C(=O)Nc2ccccc2F)c1`: the Potency result is “inactive”.

For `CC(C)C1=CC2=CC[C@H]3[C@](C)(C(=O)O)CCC[C@]3(C)C2CC1` (stereo not given in full), the Potency entry is “inactive”.

Regarding `O=[N+]([O-])c1ccccc1Nc1ccc(O)cc1`, the Potency result was “inactive”.

Take `CC(C)(C)n1nnnc1C(c1cccs1)N(Cc1cccnc1)CC1CCCO1` (stereo not given): the Potency result is “inactive”.

As to `Cc1ccc(C(=O)NCC2CCCO2)o1` (stereo not given), the Potency result is “inactive”.

As for `O=C1CCCC2=C1C(c1cccs1)CC(=O)N2c1ccc(F)cc1` (stereo not given), the Potency result is “inactive”.

As to `O=C(CCc1ccccc1)NNC(=O)c1ccc(Br)cc1`, the Potency result was “inactive”.

As for `Cc1ccc(OCC(=O)Nc2ccc(S(=O)(=O)Nc3ccccn3)cc2)cc1`, the Potency entry is “inactive”.

Take `CCN(CC)C(=O)CN(c1cccc([N+](=O)[O-])c1)S(=O)(=O)c1ccccc1`: the Potency result was “inactive”.

In the case of `CCOC(=O)CSc1nc(C)cc2c1C(=O)OC2`, the Potency entry was “inactive”.

Regarding `Cc1cccc(NC(=O)CSc2nc3[nH]ncc3c(=O)[nH]2)c1`, the Potency entry was “inactive”.

Regarding `O=c1c2ccccc2nnn1CSc1nnnn1-c1ccccc1`, the Potency result is “inactive”.

For the molecule `Cc1ccc(Cl)c(NC(=O)CN(C)CC(=O)Nc2ccc(F)c(F)c2F)c1Cl`, the Potency entry was “inactive”.

`COc1ccc(-n2cnnc2SCC(=O)Nc2cccc([N+](=O)[O-])c2)cc1`: the Potency entry is “inactive”.

As for `Cc1cccc(C)c1NC(=O)N1CC=C(n2c(=O)[nH]c3ccccc32)CC1`, the Potency is 6.31 µM (active).

Take `CCc1nnc(NC(=O)c2cccs2)s1`: the Potency result is “inactive”.

For the molecule `CSc1ccc(S(=O)(=O)NCc2ccc(Cl)cc2)cc1`, the Potency is 22.4 µM (active).

`O=C(CCN1C(=O)/C(=C/c2cccs2)SC1=S)NNC(=O)c1cccc(O)c1`: the Potency result is “inactive”.

`COc1ccc2nccc(C(=O)O)c2c1`: the Potency entry is “inactive”.

Consider `CCCC(=O)Nc1ccc2c(c1)nc1n2CCSC1`, for which the Potency was 25.1 µM (active).

Turning to `Cc1ccc(N2C(=O)SC(N(CC(=O)O)c3ccc(C)cc3)C2=O)cc1` (stereo not given), the Potency result is “inactive”.

For `C=C(C(C)=O)C(O)c1cccs1` (stereo not given), the Potency result is “inactive”.

As to `Cc1ccc(CN2CCN(Cc3ccc(OCCO)cc3)CC2CCO)o1` (stereo not given), the Potency result is “inactive”.

Consider `Cc1cccc(NC(=S)NCCN(C2CCCCC2)C2CCCC2)c1`, for which the Potency result was “inactive”.

On to `O=C(CN1C(=O)CC(c2ccccc2)S(=O)(=O)c2ccccc21)NC1CCCC1` (stereo not given), for which the Potency result was “inactive”.

Take `Cc1ccc(C(=O)NN(CCC#N)C2=NS(=O)(=O)c3ccccc32)cc1`: the Potency entry was “inactive”.

Turning to `Cc1noc(C)c1CCC(=O)O`, the Potency entry was “inactive”.

On to `O=C(Nc1cccnc1)c1cc2cc(Br)ccc2oc1=O`, for which the Potency result is “inactive”.

For the molecule `Cc1cccc(NC(=S)N2CCC(O)CC2)c1C`, the Potency result was “inactive”.

Take `COC(=O)/C(NC(C)=O)=C(\C)c1ccc(Cl)cc1`: the Potency result is “inactive”.

In the case of `COc1cccc(N(CC(=O)N2CCc3ccccc3C2)S(C)(=O)=O)c1`, the Potency result is “inactive”.

For `Cc1ccccc1OCCOc1ccc([N+](=O)[O-])cc1/C=N/n1cnnc1`, the Potency result is “inactive”.

On to `O=C(CSCc1ccc(Cl)cc1)N1CCN(Cc2ccc3c(c2)OCO3)CC1`, for which the Potency result was “inactive”.

With `S=C(Nc1ccc(Br)cc1Cl)NC1CCN(Cc2ccccc2)CC1`, the Potency was 0.631 µM (active).

In the case of `COc1cccc(/C=C/C(=O)Nc2ccc3c(c2)OCCO3)c1`, the Potency entry is “inactive”.

For the molecule `CCOC(=O)c1sc(NC(=O)CSc2n[nH]c(CC)n2)nc1C`, the Potency entry is “inactive”.

For `CCc1nc2ccccc2c(C(=O)OC2CCCCC2=O)c1C` (stereo not given), the Potency result is “inactive”.

With `CCN(CC)CCNS(=O)(=O)c1ccc(/C=C/C(=O)O)cc1`, the Potency entry was “inactive”.

Turning to `CCn1c(COc2ccc(OC)cc2)nnc1SCC(=O)Nc1cc(OC)ccc1OC`, the Potency entry was “inactive”.

Regarding `S=C(NNC(=S)NC1CC2CCC1C2)NC1CC2C=CC1C2` (stereo not given), the Potency is 20 µM (active).

Regarding `CCCCC(=O)NCc1ccc(F)cc1`, the Potency result is “inactive”.

On to `CCOc1ccc(NC(=O)CC2C(=O)N(c3ccccc3)C(=O)N2CCOC)cc1` (stereo not given), for which the Potency is 15.8 µM (active).

Turning to `CSc1ncccc1C(=O)NC1CCCCCC1`, the Potency result was “inactive”.

Take `O=c1[nH]c2cccnc2n(CCNc2ncc(C(F)(F)F)cc2Cl)c1=O`: the Potency result is “inactive”.

Regarding `Cc1cc(C)c2c(-n3cccc3)c(C(=O)NNS(=O)(=O)c3ccc(F)cc3)sc2n1`, the Potency is 2.24 µM (active).

Take `CC(C)c1ccc(N2CCN(C(=O)c3ccccc3NC(=O)/C=C(\C(=O)O)c3ccccc3)CC2)cc1`: the Potency was 22.4 µM (active).

Consider `O=C(Nc1ccncc1)c1cc(-c2ccccn2)nc2ccc(Br)cc12`, for which the Potency result was “inactive”.

On to `COc1cc(C(=O)N2C(=O)c3cccc(N)c3C2=O)cc(OC)c1OC`, for which the Potency entry was “inactive”.

Take `C=C1c2cccc(OC)c2O[C@H](C(=O)OCC)[C@@H]1CCCCCC`: the Potency result was “inactive”.

As for `O=C(O)c1cccc(S(=O)(=O)Nc2ccc(O)cc2Sc2nc3ccccc3s2)c1`, the Potency is 22.4 µM (active).

`COc1ccccc1C1CCN(C(=S)Nc2ccc(Br)cc2)CC1`: the Potency entry is “inactive”.

Regarding `COC(=O)c1nn(-c2cccc(Cl)c2)ccc1=O`, the Potency result is “inactive”.

On to `O=C(c1ccc(F)cc1)N1CCC(n2nnc3ccccc32)CC1`, for which the Potency entry is “inactive”.

Take `COc1ccc(C(C)=O)cc1COC(=O)Cn1cnc2ccccc2c1=O`: the Potency is 20 µM (active).

In the case of `S=c1[nH]nc(NCCc2ccccc2)s1`, the Potency is 12.6 µM (active).
